The source of these data is PubChem BioAssay (NCI).

Among the test systems are HCT-15 colon; HT29 colon; SNB-75 CNS; SNB-19 CNS; U251 CNS; PC-3 prostate; SK-MEL-5 melanoma; UACC-62 melanoma; LOX IMVI melanoma; SK-MEL-28 melanoma; SK-MEL-2 melanoma; EKVX NSCLC; SN12C renal; UO-31 renal; TK-10 renal; ACHN renal; CAKI-1 renal; A498 renal; CCRF-CEM leukemia; MOLT-4 leukemia.
What all share (assay): NCI-60 one-dose screen, 48 h (100 = growth as untreated, 0 = no growth, -100 = all killed)
Settings in all cases: 10 µM unless noted

The panel holds about 83,000 compounds, 20% with a hit somewhere; the sample as a whole holds those more often.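 48-hour exposure, single concentration, 96-well plates; percent growth endpoint where 0 means no net growth. Active: below 10.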 Unmarked numbers belong to inactive results. Activity calls are given as the source filed them.

As to `C#CCOC(=O)[C@@H]1CCCN1CC#C`, the growth is 85.7% with HCT-15 colon; 82.4% in the experiment on HT29 colon; 77.8% in the experiment with SNB-75 CNS; 86.9% in the experiment on SNB-19 CNS; 81.4% in the experiment on U251 CNS; 51.2% with PC-3 prostate. Besides, the growth in the experiment with SK-MEL-5 melanoma is 90.2%; in the experiment on UACC-62 melanoma, 92.8%; in the experiment on LOX IMVI melanoma, 77.7%; in the experiment with SK-MEL-28 melanoma, 107%; with SK-MEL-2 melanoma it was 98.2%; with EKVX NSCLC, 86.3%. The growth is 92.6% in the experiment with SN12C renal; 66.1% in the experiment on UO-31 renal; 96.2% in the experiment on TK-10 renal; 85.7% with ACHN renal; 76.3% in the experiment on CAKI-1 renal; 93.5% with A498 renal. Also, the growth in the experiment with CCRF-CEM leukemia is 81.9%; in the experiment on MOLT-4 leukemia, 61.5%.
With `COC(=O)c1[nH]nc2c1C1(C(=O)c3cccc4cccc1c34)C(C#N)=C(N)O2` (configuration not stated), the growth with HCT-15 colon was 99.4%; in the experiment on HT29 colon, 105%; in the experiment on SNB-75 CNS, 80.4%; with SNB-19 CNS it was 97.2%; in the experiment on U251 CNS it was 105%; in the experiment with PC-3 prostate, 83.9%. Also, the growth is 98.6% in the experiment on SK-MEL-5 melanoma; 91.8% in the experiment with UACC-62 melanoma; 97.7% in the experiment on LOX IMVI melanoma; 112% with SK-MEL-28 melanoma; 105% with SK-MEL-2 melanoma; 89.9% with EKVX NSCLC. In addition, the growth in the experiment on SN12C renal is 100%; in the experiment with UO-31 renal, 73.4%; in the experiment with TK-10 renal, 122%; in the experiment with ACHN renal, 99.6%; with CAKI-1 renal, 79.7%; with A498 renal it was 82.1%. Besides, the growth was 106% in the experiment with CCRF-CEM leukemia and 111% in the experiment on MOLT-4 leukemia.
Consider `CCCn1cnc2c(c1=N)C(c1ccc(F)cc1)c1sc3c(CC)cccc3c1O2` (configuration not stated), for which the growth in the experiment with HCT-15 colon was 12.6%; in the experiment on HT29 colon, 9.3% (active); in the experiment with SNB-75 CNS, 14.8%; in the experiment with SNB-19 CNS it was 15.3%; in the experiment on U251 CNS, 18.5%; in the experiment with PC-3 prostate it was 24%. In addition, the growth is -12.2% (active) in the experiment with SK-MEL-5 melanoma; 14% in the experiment on UACC-62 melanoma; 5.54% (active) with LOX IMVI melanoma; 40.4% in the experiment on SK-MEL-28 melanoma; 49.4% with SK-MEL-2 melanoma; 33.4% with EKVX NSCLC. Also, the growth with SN12C renal was 20.6%; in the experiment on UO-31 renal it was 27%; in the experiment on TK-10 renal, 61.3%; in the experiment on ACHN renal, 18.3%; with CAKI-1 renal it was 20.7%; in the experiment on A498 renal, -25.7% (active). Further, the growth in the experiment with CCRF-CEM leukemia is 8.39% (active); in the experiment on MOLT-4 leukemia, 9.49% (active).
Consider `CNC(=O)c1cc(-n2ccc3cc(NC(=O)Nc4ccc(N5CCOCC5)c(C(F)(F)F)c4)ccc32)ccn1`, for which the growth in the experiment with HCT-15 colon is 30.2%; in the experiment with HT29 colon it was 19.6%; in the experiment with SNB-75 CNS, 17.1%; with SNB-19 CNS, 74.2%; in the experiment on U251 CNS it was 42%; in the experiment with PC-3 prostate it was 4.72% (active). Also, the growth in the experiment on SK-MEL-5 melanoma is 4.69% (active); with UACC-62 melanoma it was 13.4%; in the experiment with LOX IMVI melanoma, 13.3%; in the experiment with SK-MEL-28 melanoma it was 62.9%; with SK-MEL-2 melanoma, 68.8%; in the experiment on EKVX NSCLC it was 65.4%. Moreover, the growth in the experiment on SN12C renal is 55.3%; with UO-31 renal, 35.2%; in the experiment on TK-10 renal, 61.3%; in the experiment on ACHN renal, 56.9%; in the experiment on CAKI-1 renal, 41.3%; in the experiment with A498 renal it was 70.7%. In addition, the growth in the experiment with MOLT-4 leukemia was 13.8%.
As to `COc1ccc(/C=N/NC2=NC3C(S2)N(C)C(=O)N3C)cc1` (configuration not stated), the growth in the experiment on HCT-15 colon is 28.4%; in the experiment on HT29 colon, 8.29% (active); in the experiment with SNB-75 CNS it was 8.09% (active); with SNB-19 CNS it was 34.6%; with U251 CNS it was 27.2%; in the experiment on PC-3 prostate it was 32.1%. The growth in the experiment with SK-MEL-5 melanoma was 31.1%; with UACC-62 melanoma, 38.3%; with LOX IMVI melanoma, 32.7%; in the experiment on SK-MEL-28 melanoma, 53.5%; in the experiment with SK-MEL-2 melanoma it was 29.9%; with EKVX NSCLC, 38.5%. The growth in the experiment with SN12C renal was 44.3%; in the experiment with UO-31 renal, 45%; in the experiment with TK-10 renal, 76.2%; with ACHN renal it was 42.7%; in the experiment with CAKI-1 renal, 24%; in the experiment on CCRF-CEM leukemia, 15.5%. Besides, the growth with MOLT-4 leukemia was 20.3%.
For `COc1cc(-c2nn(C(C)(C)C)cc2-c2ccnc(NCCCNS(=O)(=O)c3ccc(F)cc3)n2)ccc1Cl`, the growth in the experiment with HCT-15 colon is 59.7%; in the experiment with HT29 colon it was 73.2%; with SNB-75 CNS, 48.1%; in the experiment with SNB-19 CNS, 92.9%; with U251 CNS, 89.3%; with PC-3 prostate it was 51.5%. The growth in the experiment on SK-MEL-5 melanoma was 85%; with UACC-62 melanoma, 72.2%; with LOX IMVI melanoma, 74.8%; with SK-MEL-28 melanoma it was 89.8%; in the experiment with SK-MEL-2 melanoma, 86.9%; with EKVX NSCLC, 39%. For the same compound, the growth was 52.5% with SN12C renal; 42.3% with UO-31 renal; 68.8% in the experiment on TK-10 renal; 83.6% in the experiment on ACHN renal; 25% with CAKI-1 renal; 51.9% in the experiment on A498 renal. Also, the growth with MOLT-4 leukemia is 49.5%.
As to `COc1c(N2CC3CCCNC3C2)c(F)cc2c(=O)c(C(=O)N/N=C/c3ccc(F)cc3)cn(C3CC3)c12` (configuration not stated), the growth in the experiment with HCT-15 colon was 45.9%; with HT29 colon it was 45.9%; in the experiment with SNB-75 CNS, 83.6%; in the experiment with SNB-19 CNS, 99.5%; in the experiment on U251 CNS, 81.4%; in the experiment with PC-3 prostate, 76.4%. Also, the growth with SK-MEL-5 melanoma was 82.7%; in the experiment on UACC-62 melanoma, 80.2%; in the experiment with LOX IMVI melanoma it was 46.1%; in the experiment with SK-MEL-28 melanoma, 81%; with SK-MEL-2 melanoma, 100%; in the experiment with EKVX NSCLC it was 90%. For the same compound, the growth is 88.4% with SN12C renal; 80.7% in the experiment on UO-31 renal; 101% with TK-10 renal; 104% in the experiment with ACHN renal; 87.7% in the experiment with CAKI-1 renal; 59.9% in the experiment with A498 renal. For the same compound, the growth is 63.8% in the experiment with CCRF-CEM leukemia and 63.1% in the experiment with MOLT-4 leukemia.
